High-throughput results deposited in PubChem by National Center for Advancing Translational Sciences (NCATS).
Shown is part of a subset that was picked to be rich in hits.
FBPA Giardia inh = qHTS Assay for Inhibitors of Fructose-1,6-bisphosphate Aldolase from Giardia Lamblia. A8B2U2. purified Giardia FBPA. AID 2451, 2010. hit rate 0.71% among 290,000. Potency, µM (titrated, usually from 59.6 µM), for the others: at the top dose activity, negative = inhibition, most hits filed as inhibitors; note: potency is the fitted concentration of half-maximal effect; % is set by controls: 0 for no effect and ±100 for the full control effect; nearly all actives have a fitted effect of over 55% in size
Target sequence (A8B2U2 whole entry, looked up): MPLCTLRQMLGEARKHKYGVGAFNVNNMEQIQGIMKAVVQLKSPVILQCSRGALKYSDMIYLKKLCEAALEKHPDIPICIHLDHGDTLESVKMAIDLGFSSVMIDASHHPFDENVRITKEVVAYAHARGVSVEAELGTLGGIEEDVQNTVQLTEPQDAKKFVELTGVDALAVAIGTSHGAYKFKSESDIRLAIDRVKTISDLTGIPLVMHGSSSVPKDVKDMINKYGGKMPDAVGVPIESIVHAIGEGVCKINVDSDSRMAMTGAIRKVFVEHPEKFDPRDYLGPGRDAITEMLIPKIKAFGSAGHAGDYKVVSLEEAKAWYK
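Giardia FBPA (40 nM reagent) was preincubated 10 min at RT with compound (up to 57.5 uM final), then substrate plus GAPDH/TPI/NAD/arsenate coupling system with diaphorase/resazurin was added; resorufin fluorescence (525/598 nm) was read after 20 min.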
RE007 growth inh = qHTS Assay for Inhibitors of the HIV-1 protein Vpr | S. pombe RE007 Vpr strain, BacTiter-Glo ATP luminescence, 24 h | Potency, µM (highest dose often 92.2 µM), without a hit: top-dose activity change, negative = less growth, actives largely listed as inhibitors | hit rate 0.21% among 360,000 | AID 651644, 2012; active = well fitted falling curve with a large enough effect; inconclusive = small, poorly fitted or top-dose-only effect; inactive = no such curve, though single readings can be large or run the other way; note: potency is the fitted concentration of half-maximal effect; % is set by controls: 0 for no effect and ±100 for the full control effect; nearly all actives have a fitted effect of over 50% in size
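Fission yeast RE007 carrying one integrated HIV-1 vpr copy, seeded at OD 0.01 in PMG+AL medium with 23 nL pinned compound. Grown 24 h at 30 degrees; viability read by BacTiter-Glo luminescence after 5 min.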
Cycloheximide cs = Cycloheximide Counterscreen for Small Molecule Inhibitors of Shiga Toxin; AID 2314, 2010; hit rate 12% among 300,000; cell reporter, cycloheximide protein synthesis inhibition counterscreen; max response, %; in the data active = max response mostly above about 13%, no sharp cut-off; inactive = mostly below about 14%; note: read at 38.3 µM for the half of the compounds with a filed dose; 0% is about no effect
TbPYK inhibitor = qHTS of Trypanosoma Brucei Inhibitors | pyruvate kinase (Trypanosoma brucei), Q57TT1 | TbPYK enzyme, Kinase-Glo Plus ATP luminescence, 45 min | Potency, µM (series often up to 76.8 µM), without a hit: at the highest dose activity, negative = inhibition, hits mostly inhibitors | hit rate 0.12% among 410,000; note: potency is the fitted concentration of half-maximal effect; % is set by controls: 0 for no effect and ±100 for the full control effect; nearly all actives have a fitted effect of over 50% in size
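T. brucei PYK with substrate was exposed to pin-transferred compounds across a concentration series, then started with 130 uM ADP (final). After 45 min at room temperature, Kinase-Glo Plus luminescence was read, normalized and curve-fitted.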
Shiga inhibitor = A qHTS for Small Molecule Inhibitors of Shiga Toxin | inhibition, % at 38.7 µM | hit rate 9.2% among 290,000 | Vero cells, Shiga toxin protein synthesis inhibition reporter; in the data active = inhibition mostly above about 28%, no sharp cut-off; inactive = mostly below about 43%; note: 0% is about no effect
LmPK inh = qHTS Assay for Inhibitors of Leishmania Mexicana Pyruvate Kinase (LmPK); hit rate 0.37% among 290,000; AID 1721, 2009; Q27686; purified LmPK, Kinase-Glo ATP luminescence, 1 h; Potency, µM (top dose mostly 57.5 µM), inactives show at the top dose activity change, negative = inhibition, hits mostly inhibitors; note: potency is the fitted concentration of half-maximal effect; % is set by controls: 0 for no effect and ±100 for the full control effect
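In 50 mM imidazole pH 7.2 with 7 mM MgCl2, LmPK (0.1 nM) turned over PEP (0.5 mM) and ADP (0.1 mM) for 1 h at room temperature. Luciferase read-out of ATP.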
Starred values were filed as active, the others as inactive; [ ] = remark or other dose. Unless noted, calls come from the whole dose curve; as a rule, active = well fitted curve in the direction sought with a large enough effect; inconclusive = small, poorly fitted or top-dose-only effect, or another doubt; inactive = no such curve, though single readings can be large; an effect the other way counts as inactive or inconclusive.

For CC(=O)n1nc(-c2ccccc2)nc1NCc1ccc(N(C)C)cc1 the results were FBPA Giardia inh 2%, RE007 growth inh -8%, Cycloheximide cs 45*, TbPYK inhibitor -3%, Shiga inhibitor 68* and LmPK inh 0%.
For CC(C)C(=O)Nc1cccc(NC(=O)c2cccc(F)c2)c1 the results were FBPA Giardia inh -4%, RE007 growth inh 6%, Cycloheximide cs -3, TbPYK inhibitor 4%, Shiga inhibitor -12 and LmPK inh -1%.
CC1CN(CCCCOc2ccc3ccccc3c2)CC(C)O1 (stereo not drawn) was read as FBPA Giardia inh -3%, RE007 growth inh 3%, Cycloheximide cs 22*, TbPYK inhibitor -10%, Shiga inhibitor 21 and LmPK inh -3%.
Screening O=[N+]([O-])c1nn(-c2ccc(Cl)cc2)n(O)c1=NCc1ccccc1 returned FBPA Giardia inh -9%, RE007 growth inh -22%, Cycloheximide cs 36*, TbPYK inhibitor -1%, Shiga inhibitor 61 and LmPK inh 0%.
`O=C(CCSc1ccccc1)NCCSCc1ccccc1` gave FBPA Giardia inh 3%, RE007 growth inh -6%, Cycloheximide cs 7, TbPYK inhibitor 1%, Shiga inhibitor -2 and LmPK inh 2%.
Screening CC(Sc1nc2ccccc2s1)C(=O)NCc1ccc2c(c1)OCO2 (stereo not drawn) returned FBPA Giardia inh -2%, RE007 growth inh -2%, Cycloheximide cs 20*, TbPYK inhibitor -9%, Shiga inhibitor active and LmPK inh -1%.
Screening Cc1nc(Nc2ccccc2)sc1C returned FBPA Giardia inh -3%, RE007 growth inh -23%, Cycloheximide cs 46*, TbPYK inhibitor inconclusive, Shiga inhibitor 71* and LmPK inh 3%.
`COc1cc(-c2nc(-c3ccc4c(c3)-c3ccccc3S4(=O)=O)c(-c3ccccc3)[nH]2)cc(OC)c1O` gave FBPA Giardia inh -7%, RE007 growth inh 9%, Cycloheximide cs 22*, TbPYK inhibitor -3%, Shiga inhibitor 20 and LmPK inh -1%.
C=CCOn1c(=O)c(-c2ccc(OC)cc2)[n+]([O-])c2ccccc21 was read as FBPA Giardia inh -4%, RE007 growth inh -11%, Cycloheximide cs 14*, TbPYK inhibitor -8%, Shiga inhibitor 52 and LmPK inh -3%.
`O=C(Nc1ccc(NC(=O)c2cccs2)cc1)c1cccs1` gave FBPA Giardia inh 3%, RE007 growth inh 5%, Cycloheximide cs 43*, TbPYK inhibitor 2%, Shiga inhibitor 83* and LmPK inh -4%.
COc1nc(C)ccc1-c1noc(-c2ccccn2)n1 was read as FBPA Giardia inh 18%, RE007 growth inh 1%, Cycloheximide cs 57*, TbPYK inhibitor -5%, Shiga inhibitor 144* and LmPK inh 22µM*.
`Cc1ccc(C(=O)Nc2cccc(NC(=O)CN3CCCCC3)c2)cc1` gave FBPA Giardia inh 1%, RE007 growth inh -17%, Cycloheximide cs 14*, TbPYK inhibitor -2% and LmPK inh -22%.
CN=C(NC#N)NCCSC[C@H]1N=CN=C1C was read as FBPA Giardia inh -12%[21.7 µM].
Screening COc1cc(NC(=O)CSc2nc(C)c(C(=O)Nc3ccccc3)c(-c3ccc(OC)c(OC)c3)c2C#N)c(OC)cc1Cl returned TbPYK inhibitor -25%.
For O=C(c1ccc2oc(CCc3ccccc3)nc2c1)N1CC[C@H](O)C1 the results were RE007 growth inh 16%, Cycloheximide cs 38*, TbPYK inhibitor 0%, Shiga inhibitor 85* and LmPK inh 5%.
For O=C(Nc1nc2ccccc2s1)C1c2ccccc2Oc2ccccc21 the results were FBPA Giardia inh -1%, RE007 growth inh 2%, Cycloheximide cs -3, TbPYK inhibitor -11%, Shiga inhibitor -13 and LmPK inh 1%.
Cc1ccc2oc(=O)c3cc(C(=O)Nc4ccc(C)c(F)c4)sc3c2c1 was read as TbPYK inhibitor 1%.
For NC(=O)C1(N2CCCCC2)CCN(C(=O)Nc2ccc(F)cc2)CC1 the results were TbPYK inhibitor 1%.
